Screening data: PubChem, National Center for Advancing Translational Sciences (NCATS)
Vaccinia Venus: qHTS for Stage-Specific Inhibitors of Vaccinia Orthopoxvirus: Venus Reporter Primary qHTS; Vaccinia virus Venus reporter expression, fluorescence; Potency, µM (doses to about 36.5 µM), for inactives: at the top dose activity change, negative = inhibition, hits mostly inhibitors; 330,000 compounds, 0.46% hits; calls by dose curve; tested in A549 cells; note: nearly all actives have a fitted effect of over 30% in size
AMA1 RON2 block: qHTS for Inhibitors of AMA1-RON; Towards Development of Antimalarial Drug Lead: Primary Screen | AlphaScreen AMA1-biotinylated RON2 peptide binding | AID 720542, 2013 | Plasmodium falciparum AMA1 (3D7) - RON2 peptide interaction | Potency, µM (highest dose often 58.2 µM), inactives show at the highest dose activity change, negative = inhibition, actives largely listed as inhibitors | 360,000 compounds, 0.2% hits;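 note: 0% = vehicle wells and -100% = peptide control; nearly all actives have a fitted effect of over 45% in size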
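AMA1 (3D7) with his tag at 25 nM final met compounds first, then biotinylated RON2 peptide at 25 nM; detection used donor plus acceptor beads, 10 µg/mL apiece, read by AlphaScreen after 30 min at room temperature.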
Pf growth 48h: Primary qHTS for delayed death inhibitors of the malarial parasite plastid, 48 hour incubation; P. falciparum luciferase growth in erythrocytes, 48 h; Potency, µM (top dose mostly 28.7 µM), for inactives: at the highest dose activity change, negative = inhibition, hits mostly inhibitors; 310,000 compounds, 5.9% hits; AID 504832, 2011
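Compounds are pin-transferred into medium, infected erythrocytes (2% hematocrit, 0.1% parasitemia final) are added, and plates sit one parasite generation at 37 C in 5% CO2. Detection reagent is then added and luminescence measured.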
Pf growth 96h: Primary qHTS for delayed death inhibitors of the malarial parasite plastid, 96 hour incubation | P. falciparum luciferase reporter growth, 96 h | Potency, µM (top dose mostly 28.7 µM), without a hit: at the highest dose activity change, negative = inhibition, usual class: inhibitors | 320,000 compounds, 6.9% hits | AID 504834, 2011
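Erythrocytes infected with luciferase-expressing P. falciparum were dispensed at 2% hematocrit and 0.05% parasitemia (final), then incubated with compounds 96 hours at 37 C in 5% CO2. Luminescence after detection reagent addition reported growth.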
Vaccinia mCherry: qHTS for Stage-Specific Inhibitors of Vaccinia Orthopoxvirus: mCherry Reporter Primary qHTS. 310,000 compounds, 0.63% hits. Potency, µM (top dose mostly 36.5 µM), for inactives: at the highest dose activity change, negative = inhibition, hits mostly inhibitors. Vaccinia virus mCherry reporter infection, fluorescence. AID 720579, 2013; calls by dose curve; tested in A549 cells; note: nearly all actives have a fitted effect of over 35% in size
Starred values were filed as active, the others as inactive; i = inactive; ? = inconclusive; . = not tested or not shown; [ ] = dose if it differs, or a comment. This is a sample that favours compounds with a hit; in the whole collection about 8.7% have one here. Unless noted, calls come from the whole dose curve; as a rule, active = well fitted curve in the direction sought with a large enough effect; inconclusive = small, poorly fitted or top-dose-only effect, or another doubt; inactive = no such curve, though single readings can be large; an effect the other way counts as inactive or inconclusive. Unless noted, % is set by controls: 0 for no effect and ±100 for the full control effect; potency is the fitted concentration of half-maximal effect.

SMILES	Vaccinia Venus	AMA1 RON2 block	Pf growth 48h	Pf growth 96h	Vaccinia mCherry
COc1ccc(NC(=O)CCc2nnc3n(C)c(=O)c4sccc4n23)cc1Cl	-9.6%	.	.	.	-3.3%
COc1ccc(C2C(C(=O)Nc3cccnc3)=C(C)Nc3nc(SCc4ccccc4)nn32)cc1 (centres undefined)	3.3%	.	.	.	0.5%
C=CCn1c(Cc2cccs2)nnc1SCC(=O)Nc1ccc(C(=O)OCC)cc1	.	26.9%	-47.0%	?	.
CN(Cc1ccccc1)c1nc2c(c(=O)[nH]c(=O)n2C)n1C	-28.2%	1.8%	0.2%	1.0%	-7.2%
CCCCNc1c(-c2ccc(SC(C)CC)c(OC)c2)nc2ccc(C)cn12 (centres undefined)	?	-1.0%	3.29µM*	?	?
S=C1NC(C23CC4CC(CC(C4)C2)C3)=CC(c2ccc3c(c2)OCO3)N1 (centres undefined)	-3.8%	6.6%	4.15µM*	?	-1.4%
Cn1cnnc1SCC(=O)OCN1C(=O)c2ccccc2C1=O	-6.1%	0.0%	24.5%	.	.
COC(=O)C1=C(c2cc3ccccc3s2)C[C@@H]2CC[C@H]1N2C(=O)N1CCOCC1	?	5.9%	.	.	?
COC(=O)C1=C(c2ccc(OC)c(OC)c2)C[C@@H]2CC[C@H]1N2C(=O)N1CCc2cc(OC)c(OC)cc2C1	?	-3.6%	?	?	?
COc1ccc(CCNCc2ccc(OCc3ccc(Cl)nc3)c(OC)c2)cc1OC	-11.7%	-7.3%	.	11.7µM*	.
OC(C#CCN1CCCCCC1)(c1ccccc1)c1cccnc1 (centres undefined)	-7.8%	5.3%	?	11.7µM*	-8.8%
COc1cccc(NC(=O)CCc2c(C)nc3c4cccnc4nn3c2C)c1	-7.6%	.	.	.	-10.6%
CCOC(=O)CCC(=O)O[C@H]1[C@H](O[C@@H]2[C@@H](C)[C@H](O[C@H]3C[C@@](C)(OC)[C@@H](O)[C@H](C)O3)[C@@H](C)C(=O)O[C@H](CC)[C@@](C)(O)[C@H](O)[C@@H](C)C(=O)[C@H](C)C[C@@]2(C)O)O[C@H](C)C[C@@H]1N(C)C	-13.8%	13.5%	-12.8%	5.22µM*	i
O=C(O)C1CCCN(S(=O)(=O)Cc2ccccc2)C1 (centres undefined)	.	2.5%	38.0%	2.33µM*	.
CC(=O)Nc1ccc2c(c1)nc(C)n2Cc1ccccc1	.	-1.0%	5.3%	0.415µM*	.
CN(Cc1ccccc1)c1ccc(-c2nc(-c3ccncc3)no2)cc1[N+](=O)[O-]	-28.1%	.	.	.	?
O=C(c1cccnc1)N1CCN(C/C=C/c2ccccc2)CC1	9.8%	2.8%	12.7%	32.6%	i
CN(C)CCCNc1oc(-c2ccccc2Cl)nc1S(=O)(=O)c1ccccc1	.	0.2%	-26.4%	?	.
CCN(CC)C(=O)c1cccc(NC(=O)c2cc(C3CC3)nc3c2cnn3C(C)C)c1	.	-3.6%	?	5.22µM*	.
Cc1ccc2nc(SCc3nc(-c4ccccc4C)no3)[nH]c2c1	-10.6%	.	.	.	-19.8%
Cc1ccc(C2(C)NC(=O)N(CC(=O)NC(=O)NCCC(C)C)C2=O)cc1 (centres undefined)	-12.6%	2.4%	?	64.2%	-0.5%
COc1cc(OC)cc(C(=O)NCCOC23CC4CC(CC(C4)C2)C3)c1	-16.1%	-10.3%	-53.6%	0.6%	-11.2%
COC(=O)C1=C(c2cccc(OCc3ccccc3)c2)C[C@@H]2CC[C@H]1N2C(=O)NCc1ccc(N(C)C)cc1	?	11.2µM*	8.28µM*	?	-27.1%
COc1ccc(Cn2ccc3nc(C)c(C(=O)Nc4ccc(OC)cc4OC)cc3c2=O)cc1	-27.4%	.	.	.	?
COc1ccc(Nc2c3c(c(C#N)c4nc5ccccc5n24)CCC3)cc1	-10.5%	-3.8%	?	9.28µM*	.
SMILES	Vaccinia Venus	AMA1 RON2 block	Pf growth 48h	Pf growth 96h	Vaccinia mCherry
C=CCNC(=O)C1CCN(c2c([N+](=O)[O-])cc(C(F)(F)F)cc2[N+](=O)[O-])CC1	-11.6%	-4.1%	5.22µM*	9.28µM*	.
COc1ccc(S(=O)(=O)Nc2ccc3c(c2)sc(=O)n3C)cc1Cl	-9.6%[7.34 µM]	.	.	.	-15.8%[7.34 µM]
CCCC(CCC)C(=O)OC1C[C@H]2CC[C@@H](C1)[N+]2(C)C (some centres undefined)	-4.6%	-8.2%	12µM*	4.26µM*	-13.3%
COc1ccnc(Oc2ccccc2)c1C#N	-9.0%	16.2%	30.3%	0.0%	-21.6%
Cn1nc(C(=O)Nc2cc(Cl)ccc2N2CCCC2)c2ccccc2c1=O	-14.2%	-10.2%	11.7µM*	13.1µM*	-26.1%
Cc1ccc(C)c(N2CCN(C(=O)C34CC5CC(C3)CC(n3nnc(C)n3)(C5)C4)CC2)c1	-24.8%	-10.9%	10.4µM*	?	-16.2%
COc1ccc(/C=C/C(=O)Nc2ccc(N3CCOCC3)cc2)cc1	-19.6%	14.3%	-20.5%	33.6%	-25.5%
CCCCCc1cc(=O)oc2c(C(CCN3CCCCC3)c3ccc(OC)cc3)c(OC)cc(OC)c12 (centres undefined)	?	-21.6%	3.29µM*	2.62µM*	12.6µM*
CC(C)[C@H](NC(=O)c1ccccc1Cl)C(=O)Nc1nc(-c2ccccn2)cs1	?	29.6%	9.28µM*	?	?
Cc1noc(C(=O)Nc2cccc(Cl)c2)c1Cl	.	5.2%	108.9%	9.28µM*	.
N#Cc1c2c(c(NCc3cccnc3)n3c1nc1ccccc13)CCC2	-11.4%	0.9%	2.94µM*	.	-13.9%
COC(=O)C1=C(CSc2nc3c(cc2C#N)CN(C)CC3)OC(N)=C(C#N)C1c1ccccc1F (centres undefined)	.	-11.5%	?	11.7µM*	.
CCN(CC)c1ccc(NC(=O)CSc2nnc(C)c(=O)[nH]2)cc1	2.4%	.	.	.	-3.8%
CCOC(=O)C1=C(Nc2ccccc2)CC(C)(O)C(C(=O)OCC)C1c1ccc(Cl)cc1 (centres undefined)	-27.9%	-20.1%	?	11.7µM*	-25.9%
Cc1ccc(S(=O)(=O)Nc2cc3c4c(c2)C(C)C(=O)N4CCC3)cc1 (centres undefined)	-11.6%	-14.6%	10.4µM*	?	i
O=C(NCCN1CCC(n2c(=O)[nH]c3ccccc32)CC1)c1ccc(F)cc1	6.1%	0.1%	.	.	-5.8%
COc1ccc(CN2CCOc3c(cc(-c4cccc(OC)n4)cc3OC)C2)c(O)c1	0.0%	.	.	.	i
CC(C)NC(=O)[C@@H]1C[C@@H](Sc2ccccn2)CN1C1CCN(C)CC1	-15.5%	.	.	.	i
Cc1ccc(NC(=O)C(=O)NCC(c2cccnc2)N2CCc3ccccc32)cc1Cl (centres undefined)	-17.9%	.	.	.	-19.3%
O=C(c1ccc(C(F)(F)F)cc1)C1CCCN(Cc2ccncc2)C1 (centres undefined)	-18.7%	-5.1%	11.7µM*	8.8%	-28.7%
CN(Cc1ccccc1)CC(O)COc1ccc(CNCCOc2cccnc2)cc1 (centres undefined)	-6.8%	-1.6%	13.1µM*	?	-21.6%
